Results from PubChem BioAssay (EPA / NIEHS).
Results filed as inconclusive are left out. Activity calls are given as the source filed them. The calls were made as follows: active = hit-call score of the fitted dose curve at least 0.9, where 1 is the maximum; inconclusive = response in the unintended direction; inactive = score below 0.9.

target: human RAR-related Orphan Receptor beta (RORb), RORB (gene 6096) (UniProt Q92753); assay: ATG_RORb_TRANS: Attagene TRANS-FACTORIAL HepG2 Assay for human RAR-related Orphan Receptor beta (RORb) (AID 2283010)
Sequence (Q92753 whole entry, looked up, the tested form may be a part): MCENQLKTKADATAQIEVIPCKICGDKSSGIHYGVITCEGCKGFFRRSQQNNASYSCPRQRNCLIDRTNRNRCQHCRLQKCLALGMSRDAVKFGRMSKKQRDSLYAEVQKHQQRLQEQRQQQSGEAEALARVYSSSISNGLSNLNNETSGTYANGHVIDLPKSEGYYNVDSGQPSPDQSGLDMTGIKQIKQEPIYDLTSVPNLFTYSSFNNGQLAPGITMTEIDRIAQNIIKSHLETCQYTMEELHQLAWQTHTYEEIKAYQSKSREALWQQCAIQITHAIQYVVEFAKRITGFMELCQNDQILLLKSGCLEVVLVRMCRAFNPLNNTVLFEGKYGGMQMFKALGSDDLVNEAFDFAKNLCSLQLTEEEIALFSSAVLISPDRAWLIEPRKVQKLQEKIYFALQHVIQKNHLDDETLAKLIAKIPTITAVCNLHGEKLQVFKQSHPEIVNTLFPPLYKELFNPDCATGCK
Method in brief: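 Readout is reporter-gene mRNA induction, detected as fluorescence after RT-PCR and capillary electrophoresis, fitted for gain of signal against DMSO controls. Transiently transfected HepG2 liver cells carrying GAL4-UAS reporter constructs were treated for 24 hours.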

outcome, inactive:
C=CCCCCCCCCCC
CCCC(C)=O
Cc1ccc2c(c1)C(=O)OC2=O
N[C@@H](Cc1cc(I)c(Oc2cc(I)c(O)c(I)c2)c(I)c1)C(=O)O
COc1ccc(N=Nc2cc(C)c(N=Nc3ccc(S(=O)(=O)O)cc3)cc2OC)cc1
Cc1c(C2(c3cc(Br)c(O)c(Br)c3C)OS(=O)(=O)c3ccccc32)cc(Br)c(O)c1Br
C1CCOC1
O=C(c1ccccc1)C(O)c1ccccc1 (centres undefined)
CCCCOCC
O=C1NC2NC(=O)NC2N1 (centres undefined)
COc1ccc(N)c([N+](=O)[O-])c1
O=c1[nH]c(=O)c2cn[nH]c2[nH]1
CCOC(=O)CN
C=CCOC(=O)CCCCCC
